Test results taken from article PMC7862700, “An all-to-all approach to the identification of sequence-specific readers for epigenetic DNA modifications on cytosine”.

How the values were obtained:
Experiment in all cases: DAPPL (digital affinity profiling via proximity ligation, sequencing); 10 mM Tris-HCl pH 7.5, 50 mM NaCl, 1 mM DTT, 4% glycerol, room temperature, 30 min; GST-TFs on glutathione beads, 16-mer random dsDNA library, 0.1% formaldehyde crosslink after washing; high values mean tight binding
Details in all cases: protein: recombinant; tags: N-terminal GST; dsDNA, one strand shown
[1] = target: T1, FLI1 (Homo sapiens, UniProt Q01543 1-452)
T1 sequence: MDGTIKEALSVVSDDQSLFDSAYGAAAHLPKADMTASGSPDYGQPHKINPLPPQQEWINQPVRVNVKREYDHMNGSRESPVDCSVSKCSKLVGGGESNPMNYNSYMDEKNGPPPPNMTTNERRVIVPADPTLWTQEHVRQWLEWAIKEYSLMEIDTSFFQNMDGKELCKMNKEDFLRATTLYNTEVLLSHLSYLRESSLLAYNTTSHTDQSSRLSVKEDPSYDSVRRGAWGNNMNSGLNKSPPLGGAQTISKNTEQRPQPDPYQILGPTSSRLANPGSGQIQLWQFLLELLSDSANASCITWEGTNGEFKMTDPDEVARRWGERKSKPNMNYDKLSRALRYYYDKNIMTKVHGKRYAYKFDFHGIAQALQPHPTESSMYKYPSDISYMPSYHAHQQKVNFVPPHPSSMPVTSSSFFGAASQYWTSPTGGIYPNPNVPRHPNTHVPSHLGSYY
Summary of the method: (§1)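 After expression in yeast as GST fusions, human transcription factors were bound to glutathione beads, DNA-barcoded and mixed with a tag-only sample. The pools were incubated with 200 nmole of a 16-mer random double-stranded DNA library in Tris/NaCl/DTT/glycerol buffer (30 min, room temperature), washed and crosslinked with 0.1% formaldehyde. Proximity ligation with BsaI/T4 ligase ran for 1 h at 37 °C, before PCR amplification and sequencing on an Illumina NextSeq500. Binding signal is a hexamer's read frequency for a factor divided by its frequency for the tag-only sample.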

[2] = target: T2, ELK1 (Homo sapiens, UniProt P19419 1-428)
T2 sequence: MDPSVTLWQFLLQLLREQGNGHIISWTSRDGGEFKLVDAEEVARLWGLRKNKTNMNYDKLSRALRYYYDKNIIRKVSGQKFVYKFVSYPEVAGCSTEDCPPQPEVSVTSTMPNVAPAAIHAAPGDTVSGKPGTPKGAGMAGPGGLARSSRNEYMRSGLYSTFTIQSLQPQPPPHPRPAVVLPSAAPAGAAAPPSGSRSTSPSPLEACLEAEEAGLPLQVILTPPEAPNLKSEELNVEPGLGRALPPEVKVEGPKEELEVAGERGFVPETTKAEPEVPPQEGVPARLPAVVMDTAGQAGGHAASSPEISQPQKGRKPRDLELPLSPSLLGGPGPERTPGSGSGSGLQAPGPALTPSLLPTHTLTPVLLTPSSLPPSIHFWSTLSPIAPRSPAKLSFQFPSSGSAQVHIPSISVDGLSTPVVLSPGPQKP
Summary of the method: as §1

[3] = target: T3, GABPA (Homo sapiens, UniProt Q06546 1-454)
T3 sequence: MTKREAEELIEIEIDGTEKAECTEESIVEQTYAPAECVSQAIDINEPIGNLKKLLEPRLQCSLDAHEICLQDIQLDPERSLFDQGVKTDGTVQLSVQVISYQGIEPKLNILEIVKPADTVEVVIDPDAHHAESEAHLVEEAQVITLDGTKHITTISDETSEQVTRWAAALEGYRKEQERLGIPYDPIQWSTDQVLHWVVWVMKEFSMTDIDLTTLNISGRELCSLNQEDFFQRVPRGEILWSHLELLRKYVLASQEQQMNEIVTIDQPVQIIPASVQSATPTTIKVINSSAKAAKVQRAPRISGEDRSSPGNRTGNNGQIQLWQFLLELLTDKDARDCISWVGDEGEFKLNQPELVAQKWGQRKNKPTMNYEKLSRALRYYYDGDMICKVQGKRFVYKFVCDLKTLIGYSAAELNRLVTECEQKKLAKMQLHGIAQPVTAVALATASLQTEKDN
Summary of the method: as §1

[4] = target: T4, ERG (Homo sapiens, UniProt P11308 1-479)
T4 sequence: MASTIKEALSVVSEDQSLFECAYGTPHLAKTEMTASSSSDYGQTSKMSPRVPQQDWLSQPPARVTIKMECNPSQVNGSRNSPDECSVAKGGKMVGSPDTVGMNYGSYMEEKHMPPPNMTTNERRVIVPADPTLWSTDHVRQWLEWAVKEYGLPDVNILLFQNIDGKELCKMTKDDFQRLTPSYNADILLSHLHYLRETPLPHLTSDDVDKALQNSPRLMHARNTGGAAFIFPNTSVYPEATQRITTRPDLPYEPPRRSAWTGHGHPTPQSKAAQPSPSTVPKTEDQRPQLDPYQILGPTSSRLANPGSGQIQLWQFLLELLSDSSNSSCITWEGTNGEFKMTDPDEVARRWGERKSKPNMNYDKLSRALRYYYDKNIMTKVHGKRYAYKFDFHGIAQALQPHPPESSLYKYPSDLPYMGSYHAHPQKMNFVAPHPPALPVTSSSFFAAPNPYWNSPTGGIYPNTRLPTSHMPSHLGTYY
Summary of the method: as §1

[5] = target: ELF1 (Homo sapiens, UniProt P32519 1-619)
Summary of the method: as §1

[6] = target: T5, EHF (Homo sapiens, UniProt Q9NZC4 1-300)
T5 sequence: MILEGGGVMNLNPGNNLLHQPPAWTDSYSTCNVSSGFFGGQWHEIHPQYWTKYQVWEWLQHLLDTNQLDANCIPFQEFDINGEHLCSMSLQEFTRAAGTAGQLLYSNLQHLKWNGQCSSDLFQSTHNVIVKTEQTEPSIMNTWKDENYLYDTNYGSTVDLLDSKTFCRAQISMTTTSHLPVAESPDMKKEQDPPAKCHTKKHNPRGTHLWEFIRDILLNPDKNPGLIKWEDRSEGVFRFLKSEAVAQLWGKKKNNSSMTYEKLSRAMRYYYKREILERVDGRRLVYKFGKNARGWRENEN
Summary of the method: as §1

[7] = target: SPI1 (Homo sapiens, UniProt P17947 1-270)
Summary of the method: as §1

[8] = target: SPIB (Homo sapiens, UniProt Q01892 1-262)
Summary of the method: as §1

[9] = target: T6, ELK3 (Homo sapiens, UniProt P41970 1-407)
T6 sequence: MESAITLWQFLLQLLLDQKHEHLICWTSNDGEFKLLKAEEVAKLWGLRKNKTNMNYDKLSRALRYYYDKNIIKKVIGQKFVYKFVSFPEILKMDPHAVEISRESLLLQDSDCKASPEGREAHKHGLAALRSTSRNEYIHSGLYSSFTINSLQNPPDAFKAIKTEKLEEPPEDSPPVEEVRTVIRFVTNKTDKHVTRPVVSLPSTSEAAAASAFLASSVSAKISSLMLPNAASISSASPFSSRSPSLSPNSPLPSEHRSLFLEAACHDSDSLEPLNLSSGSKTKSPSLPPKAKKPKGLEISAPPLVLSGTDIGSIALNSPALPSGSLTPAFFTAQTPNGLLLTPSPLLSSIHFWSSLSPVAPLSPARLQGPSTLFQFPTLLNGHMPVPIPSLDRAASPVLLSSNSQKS
Summary of the method: as §1

[10] = target: T7, FEV (Homo sapiens, UniProt Q99581 1-238)
T7 sequence: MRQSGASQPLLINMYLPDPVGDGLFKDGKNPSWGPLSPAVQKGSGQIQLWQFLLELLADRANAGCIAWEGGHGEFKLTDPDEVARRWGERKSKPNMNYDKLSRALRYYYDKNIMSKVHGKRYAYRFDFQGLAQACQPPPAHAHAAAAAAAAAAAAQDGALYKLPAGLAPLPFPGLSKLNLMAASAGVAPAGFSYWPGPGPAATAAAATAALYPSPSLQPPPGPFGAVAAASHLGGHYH
Summary of the method: as §1

[11] = target: ETV5 (Homo sapiens, UniProt P41161 1-510)
Summary of the method: as §1

[12] = target: T8, SPIC (Homo sapiens, UniProt Q8N5J4 1-248)
T8 sequence: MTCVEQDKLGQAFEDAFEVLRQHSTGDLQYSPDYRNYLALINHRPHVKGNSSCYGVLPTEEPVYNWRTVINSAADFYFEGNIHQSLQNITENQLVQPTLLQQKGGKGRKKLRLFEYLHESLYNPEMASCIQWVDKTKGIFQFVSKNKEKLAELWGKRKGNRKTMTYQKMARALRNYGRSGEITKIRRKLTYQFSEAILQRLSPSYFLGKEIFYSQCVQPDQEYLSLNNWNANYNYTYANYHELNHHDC
Summary of the method: as §1

[13] = target: ELF4 (Homo sapiens, UniProt Q99607 1-663)
Summary of the method: as §1

[14] = target: ETV1 (Homo sapiens, UniProt P50549 1-477)
Summary of the method: as §1

[15] = target: T9, ERF (Homo sapiens, UniProt P50548 1-548)
T9 sequence: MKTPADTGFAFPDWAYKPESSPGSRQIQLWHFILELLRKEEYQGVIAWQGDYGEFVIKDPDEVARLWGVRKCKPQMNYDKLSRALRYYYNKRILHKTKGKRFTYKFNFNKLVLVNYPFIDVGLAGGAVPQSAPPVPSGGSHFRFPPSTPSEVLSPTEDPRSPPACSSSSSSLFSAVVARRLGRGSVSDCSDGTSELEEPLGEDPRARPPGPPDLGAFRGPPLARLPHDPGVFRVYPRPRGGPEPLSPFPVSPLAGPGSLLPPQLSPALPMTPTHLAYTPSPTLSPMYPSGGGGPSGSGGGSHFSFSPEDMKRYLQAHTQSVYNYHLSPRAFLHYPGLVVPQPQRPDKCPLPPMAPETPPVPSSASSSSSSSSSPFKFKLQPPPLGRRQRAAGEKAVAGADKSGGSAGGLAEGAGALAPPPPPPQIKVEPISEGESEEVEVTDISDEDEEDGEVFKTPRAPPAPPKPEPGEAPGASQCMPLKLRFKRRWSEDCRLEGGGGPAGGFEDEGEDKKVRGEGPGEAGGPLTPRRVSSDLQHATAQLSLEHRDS
Summary of the method: as §1

[16] = target: T10, ETS2 (Homo sapiens, UniProt P15036 1-469)
T10 sequence: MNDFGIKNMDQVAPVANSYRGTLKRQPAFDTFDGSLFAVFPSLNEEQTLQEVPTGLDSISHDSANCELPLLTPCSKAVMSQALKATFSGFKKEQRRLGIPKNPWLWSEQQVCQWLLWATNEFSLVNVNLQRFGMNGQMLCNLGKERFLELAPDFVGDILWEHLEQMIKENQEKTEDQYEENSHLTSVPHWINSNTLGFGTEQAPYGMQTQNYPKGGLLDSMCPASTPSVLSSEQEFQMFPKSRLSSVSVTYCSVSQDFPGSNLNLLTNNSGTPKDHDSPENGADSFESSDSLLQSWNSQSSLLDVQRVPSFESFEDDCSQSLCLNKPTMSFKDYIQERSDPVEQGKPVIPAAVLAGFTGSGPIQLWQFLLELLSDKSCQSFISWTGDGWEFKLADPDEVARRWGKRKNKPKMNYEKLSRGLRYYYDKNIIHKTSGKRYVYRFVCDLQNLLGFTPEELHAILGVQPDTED
Summary of the method: as §1

[17] = target: T11, SPDEF (Homo sapiens, UniProt O95238 1-335)
T11 sequence: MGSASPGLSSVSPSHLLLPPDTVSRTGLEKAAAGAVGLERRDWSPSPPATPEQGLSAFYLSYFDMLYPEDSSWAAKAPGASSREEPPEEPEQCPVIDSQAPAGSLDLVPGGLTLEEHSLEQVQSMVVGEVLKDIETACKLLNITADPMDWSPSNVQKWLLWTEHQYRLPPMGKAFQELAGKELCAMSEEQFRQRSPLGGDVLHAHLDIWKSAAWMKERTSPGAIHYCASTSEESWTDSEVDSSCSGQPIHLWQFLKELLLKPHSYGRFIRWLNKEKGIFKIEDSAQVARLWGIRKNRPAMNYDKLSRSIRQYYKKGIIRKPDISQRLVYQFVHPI
Summary of the method: as §1

[18] = target: T12, ETV3 (Homo sapiens, UniProt P41162-2 1-143)
T12 sequence: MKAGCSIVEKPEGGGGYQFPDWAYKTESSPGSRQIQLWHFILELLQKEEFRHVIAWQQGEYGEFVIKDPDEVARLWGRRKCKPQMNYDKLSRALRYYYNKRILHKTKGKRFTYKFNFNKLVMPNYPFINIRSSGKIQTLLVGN
Summary of the method: as §1

[19] = target: ETV6 (Homo sapiens, UniProt P41212 1-452)
Summary of the method: as §1

Chain of ETV5 (P41161 whole entry): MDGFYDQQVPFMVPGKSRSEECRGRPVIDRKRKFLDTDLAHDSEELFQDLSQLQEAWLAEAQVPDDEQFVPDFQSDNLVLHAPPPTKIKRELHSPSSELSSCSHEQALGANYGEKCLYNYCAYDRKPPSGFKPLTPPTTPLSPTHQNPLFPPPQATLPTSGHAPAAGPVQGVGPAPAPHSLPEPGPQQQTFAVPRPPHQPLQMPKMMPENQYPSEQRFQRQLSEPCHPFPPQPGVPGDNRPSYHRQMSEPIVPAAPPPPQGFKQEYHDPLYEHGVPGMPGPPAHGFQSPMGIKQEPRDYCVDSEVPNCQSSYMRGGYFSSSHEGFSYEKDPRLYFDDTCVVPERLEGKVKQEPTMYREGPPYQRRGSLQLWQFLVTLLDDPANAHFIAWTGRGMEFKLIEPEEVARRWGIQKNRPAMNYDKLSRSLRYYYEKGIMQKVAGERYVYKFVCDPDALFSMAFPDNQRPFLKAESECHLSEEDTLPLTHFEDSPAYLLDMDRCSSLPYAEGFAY
Chain of ELF4 (Q99607 whole entry): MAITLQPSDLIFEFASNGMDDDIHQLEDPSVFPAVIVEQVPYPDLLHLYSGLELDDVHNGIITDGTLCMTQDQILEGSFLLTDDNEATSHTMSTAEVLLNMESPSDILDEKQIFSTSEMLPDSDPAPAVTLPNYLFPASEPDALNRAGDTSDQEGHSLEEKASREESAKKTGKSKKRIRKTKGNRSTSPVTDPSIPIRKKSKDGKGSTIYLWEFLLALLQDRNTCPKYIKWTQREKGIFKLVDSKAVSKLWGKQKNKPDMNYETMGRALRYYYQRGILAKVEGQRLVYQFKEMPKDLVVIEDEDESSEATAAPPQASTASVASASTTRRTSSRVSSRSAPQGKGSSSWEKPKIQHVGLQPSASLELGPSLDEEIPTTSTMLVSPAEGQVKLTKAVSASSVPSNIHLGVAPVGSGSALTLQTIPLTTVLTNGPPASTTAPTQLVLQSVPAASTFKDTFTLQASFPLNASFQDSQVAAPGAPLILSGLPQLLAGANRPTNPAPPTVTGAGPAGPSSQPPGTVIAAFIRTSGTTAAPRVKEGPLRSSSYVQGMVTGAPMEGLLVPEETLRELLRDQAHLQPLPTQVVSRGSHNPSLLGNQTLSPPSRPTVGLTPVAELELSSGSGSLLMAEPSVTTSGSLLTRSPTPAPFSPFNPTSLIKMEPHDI
Chain of ELF1 (P32519 whole entry): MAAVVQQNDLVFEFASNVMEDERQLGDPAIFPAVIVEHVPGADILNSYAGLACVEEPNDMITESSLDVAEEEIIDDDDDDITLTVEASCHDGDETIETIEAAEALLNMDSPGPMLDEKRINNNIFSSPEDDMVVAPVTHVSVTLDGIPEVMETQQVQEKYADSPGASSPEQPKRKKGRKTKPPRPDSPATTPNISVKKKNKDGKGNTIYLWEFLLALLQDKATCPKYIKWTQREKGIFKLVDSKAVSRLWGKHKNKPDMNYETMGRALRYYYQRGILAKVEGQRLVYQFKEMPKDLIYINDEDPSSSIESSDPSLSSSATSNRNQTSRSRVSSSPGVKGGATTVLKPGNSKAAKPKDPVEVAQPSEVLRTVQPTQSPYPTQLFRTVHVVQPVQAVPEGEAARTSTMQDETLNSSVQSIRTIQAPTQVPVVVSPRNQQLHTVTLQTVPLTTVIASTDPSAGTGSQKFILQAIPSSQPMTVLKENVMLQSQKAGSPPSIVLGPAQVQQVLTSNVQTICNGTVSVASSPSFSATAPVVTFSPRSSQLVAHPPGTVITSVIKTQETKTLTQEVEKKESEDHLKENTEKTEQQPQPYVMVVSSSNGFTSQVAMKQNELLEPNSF
Chain of ETV1 (P50549 whole entry): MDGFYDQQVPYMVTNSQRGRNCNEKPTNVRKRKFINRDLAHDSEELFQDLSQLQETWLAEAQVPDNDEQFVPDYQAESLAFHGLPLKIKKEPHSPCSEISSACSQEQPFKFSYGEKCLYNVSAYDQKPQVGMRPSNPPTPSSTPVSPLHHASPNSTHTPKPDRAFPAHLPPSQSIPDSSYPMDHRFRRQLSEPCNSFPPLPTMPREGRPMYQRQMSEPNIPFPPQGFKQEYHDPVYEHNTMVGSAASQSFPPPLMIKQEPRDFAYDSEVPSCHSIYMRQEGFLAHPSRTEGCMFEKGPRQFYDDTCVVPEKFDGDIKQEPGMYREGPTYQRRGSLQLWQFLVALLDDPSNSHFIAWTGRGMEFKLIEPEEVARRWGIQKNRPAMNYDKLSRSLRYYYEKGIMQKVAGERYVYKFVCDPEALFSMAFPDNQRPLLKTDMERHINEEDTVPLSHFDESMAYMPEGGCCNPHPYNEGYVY
Chain of ETV6 (P41212 whole entry): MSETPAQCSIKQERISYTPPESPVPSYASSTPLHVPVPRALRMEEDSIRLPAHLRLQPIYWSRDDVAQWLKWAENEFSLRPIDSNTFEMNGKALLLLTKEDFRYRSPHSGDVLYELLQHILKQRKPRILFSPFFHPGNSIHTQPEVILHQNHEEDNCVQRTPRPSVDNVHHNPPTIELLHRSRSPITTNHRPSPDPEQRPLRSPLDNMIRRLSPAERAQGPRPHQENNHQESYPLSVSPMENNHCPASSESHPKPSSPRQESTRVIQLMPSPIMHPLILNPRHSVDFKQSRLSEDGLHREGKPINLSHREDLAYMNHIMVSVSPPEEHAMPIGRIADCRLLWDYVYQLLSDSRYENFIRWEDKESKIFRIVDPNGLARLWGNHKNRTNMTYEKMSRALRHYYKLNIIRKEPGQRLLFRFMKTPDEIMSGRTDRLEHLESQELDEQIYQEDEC
Chain of SPIB (Q01892 whole entry): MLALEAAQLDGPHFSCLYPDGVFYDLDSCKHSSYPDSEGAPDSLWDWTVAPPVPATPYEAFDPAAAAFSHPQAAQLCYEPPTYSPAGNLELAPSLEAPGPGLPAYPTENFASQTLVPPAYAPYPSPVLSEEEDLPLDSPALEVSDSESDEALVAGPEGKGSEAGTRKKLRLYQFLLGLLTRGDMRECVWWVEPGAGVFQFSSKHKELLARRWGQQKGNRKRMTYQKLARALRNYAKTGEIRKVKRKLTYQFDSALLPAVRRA

ATGCCG
binding signal [1]: 1.12 fold enrichment (6-mer frequency, TF over GST control) | binding signal [2]: 1.13 fold enrichment (6-mer frequency, TF over GST control) | binding signal [3]: 1.09 fold enrichment (6-mer frequency, TF over GST control) | binding signal [4]: 1.12 fold enrichment (6-mer frequency, TF over GST control) | binding signal [5]: 1.09 fold enrichment (6-mer frequency, TF over GST control) | binding signal [6]: 1.16 fold enrichment (6-mer frequency, TF over GST control) | binding signal [7]: 1.13 fold enrichment (6-mer frequency, TF over GST control) | binding signal [8]: 1.17 fold enrichment (6-mer frequency, TF over GST control) | binding signal [9]: 1.07 fold enrichment (6-mer frequency, TF over GST control) | binding signal [10]: 1.16 fold enrichment (6-mer frequency, TF over GST control) | binding signal [11]: 1.15 fold enrichment (6-mer frequency, TF over GST control) | binding signal [12]: 1.17 fold enrichment (6-mer frequency, TF over GST control) | binding signal [13]: 1.19 fold enrichment (6-mer frequency, TF over GST control) | binding signal [14]: 1.11 fold enrichment (6-mer frequency, TF over GST control) | binding signal [15]: 1.01 fold enrichment (6-mer frequency, TF over GST control) | binding signal [16]: 1.08 fold enrichment (6-mer frequency, TF over GST control) | binding signal [17]: 1.13 fold enrichment (6-mer frequency, TF over GST control) | binding signal [18]: 1.24 fold enrichment (6-mer frequency, TF over GST control) | binding signal [19]: 1.15 fold enrichment (6-mer frequency, TF over GST control)
